High-throughput results (PubChem)
Compounds with a hit are over-represented: about 3.4% of the library has one in this group of screens.
FBW7 activator: human FBW7 E3 ligase activation, primary screen | Q969H0 | AlphaScreen FBW7–phospho-cyclin E peptide binding, activator screen | normalized activity (activation), % at 26.1 µM | 650,000 compounds, 0.13% hits; in the data active means normalized activity above about 1.9%;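 further: purified mutant Fbw7 with reduced substrate affinity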
Target sequence (Q969H0 whole entry, looked up): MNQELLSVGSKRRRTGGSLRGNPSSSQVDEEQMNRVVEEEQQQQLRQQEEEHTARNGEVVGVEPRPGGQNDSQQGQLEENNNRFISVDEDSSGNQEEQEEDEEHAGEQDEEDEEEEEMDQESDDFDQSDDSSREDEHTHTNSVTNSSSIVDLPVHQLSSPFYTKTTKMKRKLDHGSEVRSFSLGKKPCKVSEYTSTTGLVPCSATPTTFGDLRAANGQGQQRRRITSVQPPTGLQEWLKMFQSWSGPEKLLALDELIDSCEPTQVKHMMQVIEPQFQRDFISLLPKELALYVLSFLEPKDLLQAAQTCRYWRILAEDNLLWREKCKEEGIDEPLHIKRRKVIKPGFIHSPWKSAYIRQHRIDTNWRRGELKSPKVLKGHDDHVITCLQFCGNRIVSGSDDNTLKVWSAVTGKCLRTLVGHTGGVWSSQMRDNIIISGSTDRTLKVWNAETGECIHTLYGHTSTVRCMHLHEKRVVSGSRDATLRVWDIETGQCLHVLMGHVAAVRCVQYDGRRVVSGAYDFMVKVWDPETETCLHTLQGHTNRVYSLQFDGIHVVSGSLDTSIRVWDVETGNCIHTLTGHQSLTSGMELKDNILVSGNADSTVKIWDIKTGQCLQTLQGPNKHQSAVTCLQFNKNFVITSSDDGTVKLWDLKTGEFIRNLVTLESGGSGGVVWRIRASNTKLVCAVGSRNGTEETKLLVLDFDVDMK
GPR151 ag: activators of human GPR151; Q8TDV0; PathHunter beta-arrestin GPR151 cells, luminescence; activation, % at 11.2 µM; 650,000 compounds, 1% hits; AID 1508602; in the data active means activation above about 4.9%;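 further: 0% = median of compound wells and 100% = cells with positive control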
TEAD-YAP inh: TEAD-YAP interaction inhibition | HEK-TIYL cells, TEAD-Gal4/YAP UAS-luciferase luminescence | inhibition, % at 9.12 µM | 640,000 compounds, 1.4% hits | AID 1259422; in the data active means inhibition above about 32%;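 further: 0% = median of test compound wells and 100% = reference inhibitor wells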
MITF inh: human MITF inhibition, primary screen; inhibition, % at 2.6 µM; AlphaScreen MITF homodimerization, bead proximity signal; 650,000 compounds, 0.91% hits; AID 1259374; O75030; in the data active means inhibition above about 50%;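 further: 0% = vehicle wells with protein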
* marks the source's active call; other numbers are inactive results; ! = repeats disagree.

SMILES	FBW7 activator	GPR151 ag	TEAD-YAP inh	MITF inh
COc1ccc(C(C)(C)C)cc1NC(=O)COC(=O)c1ccc([N+](=O)[O-])s1	0.1	-1.2	-2.0	24.5
O=C(c1ccc2c(=O)n(CCc3ccccc3)c(SCc3cccc([N+](=O)[O-])c3)nc2c1)N1CCCC1	0.0	1.9	9.9	18.3
CCC(C)(C)c1ccc(OCCCC[n+]2ccc(C)cc2)c(C(C)(C)CC)c1	-0.1	0.3	45.4*	-7.5
COc1cc(C2C=C(c3ccc4c(c3)OCO4)Nc3ncnn32)cc(OC)c1OC (stereo not drawn)	-0.1	1.1	64.2*	1.4
CN1CCN(CC(O)COc2ccc(Br)cc2)CC1 (stereo not drawn)	0.1	-0.1	-1.2	-6.4
COc1ccc(C2=CC(c3cc(OC)c(OC)c(OC)c3)n3ncnc3N2)cc1OC (stereo not drawn)	0.1	-1.7	53.6*	1.6
CCN1C(c2ccc(F)cc2)=CS/C1=C(/C#N)c1nnc2n1CCCCC2	-0.1	1.7	-3.7	5.8
Cc1ccc(C(=O)Nc2ccc(NC(=O)C(F)(F)F)cc2)cc1	0.2	-0.9	55.6*	14.0
Cc1cc(O)cc(O)c1/C=N/NC(=O)c1cc(-c2ccccc2)n[nH]1	-0.2	-0.7	32.9*	-27.0
CC(C)(C)OC(=O)N1C(C(=O)O)CSC1c1cccc(Br)c1 (stereo not drawn)	0.2	-0.1	2.7	0.3
COc1ccc(O)c(C(=O)CC(=O)c2ccccc2)c1	-0.1	-5.0	55.4*	-7.8
CCOc1cc2c(c([N+](=O)[O-])c1)NC(C(=O)O)C1CC=CC21 (stereo not drawn)	-1.0	-1.1	13.1	73.4*
Cc1nn(-c2ccc(F)cc2)c2sc(C(=O)NCc3ccc(S(N)(=O)=O)cc3)cc12	0.0	-0.4	39.9*	-1.0
CS(=O)(=O)Cc1nc2ccccc2[nH]c1=O	-0.1	-0.4	-1.8	-2.8
Nn1c(=O)c2ccccc2n2c(SCC(=O)c3ccccc3)nnc12	0.1	0.4	3.5	15.7
c1cn(-c2ccc(Nc3nccc(Nc4ccc(N5CCOCC5)cc4)n3)cc2)cn1	-0.2	3.9	50.0*	21.1
COc1ccc(-c2cn3nc(N4CCCC(C(=O)N5CCCCCC5)C4)sc3n2)cc1 (stereo not drawn)	-0.2	0.7	45.0*	6.8
Cc1ccsc1CCNC(=O)C1CCC(CNc2c(N3CCOCC3)c(=O)c2=O)CC1 (stereo not drawn)	-0.1	-1.3	0.3	-1.1
c1cncc(CNc2nc(Nc3cnccn3)nc3c2ncn3-c2ccsc2)c1	0.0	-1.2	59.3*	23.7
COc1ccc(-c2cc3nccc(C4CCNCC4)n3n2)cc1	0.6	1.4	32.9*	9.7
Cc1ccc(/C=C2/SC(=S)N(Cc3cccnc3)C2=O)cc1	-0.1	-0.4	4.0	2.3
Cc1sc2nc(-c3cccnc3)nc(NCc3cccnc3)c2c1C	0.0	-1.8	68.1*	73.2*
O=S(=O)(c1ccccc1)N1CCC(O)(CSc2ccc(Cl)cc2)CC1	0.0	-0.1	39.2*	4.7
COc1cc(/C=C2\SC(N3CCCC(C)C3)=NC2=O)ccc1O (stereo not drawn)	-0.1	0.9	56.5*	1.7
CCN1CCN(Cc2ccc(NC(=O)Nc3ccccc3Cl)cc2)CC1	-0.1	-0.2	33.7*	18.7
SMILES	FBW7 activator	GPR151 ag	TEAD-YAP inh	MITF inh
COC(=O)c1ccc(/C=N/NC(=O)C2CC(=O)N(c3ccc(Cl)cc3)C2)cc1 (stereo not drawn)	0.7	0.0	4.2	17.7
Cc1n[nH]c(=O)nc1N/N=C/c1ccccc1Br	0.0	-8.2	-6.7	16.5
O=C(O)CNc1nc(-c2ccccc2)c2cc(Br)ccc2n1	0.7	-0.8	-0.1	1.2
O=C1NC(=Nc2ccccc2)S/C1=C/c1ccccc1	0.1	0.9	-5.0	1.5
Cc1ccc(NC2=CC(=O)CC(c3ccccc3)C2)cc1 (stereo not drawn)	0.1	-0.8	42.6*	14.8
COc1cccc(-n2cc(-c3cc4ccccc4oc3=O)[nH]c2=S)c1	0.0	-8.1	94.8*	1.4
Cc1oc2cc(O)ccc2c(=O)c1-c1ccc2c(c1)OCCO2	0.1	-0.7	-12.6	9.7
Cn1cnc(-c2ccc3cnc(Nc4ccc(-n5cnc(N6CCOCC6)n5)cc4)nc3c2)n1	0.7	0.7	1.1	30.2
CN(C)/C(CBr)=C1/N=C(c2ccccc2)OC1=O	0.0	-0.2	-0.9	-3.1
CN(C)CCNc1nc2ccccc2n2c1nc1ccccc12	0.0	1.0	65.0*	3.5
C=CCNCCOCCOc1ccc(C(C)(C)C)cc1C	0.0	-1.3	0.1	8.9
c1cn(-c2ccc(Nc3nccc(-c4cncc(N5CCOCC5)c4)n3)cc2)cn1	-0.2	-0.6	78.1*	16.2
CC(=O)c1c(C)[nH]c(C(=O)OCCCCN2C(=O)c3ccccc3C2=O)c1C	0.0	-0.3	53.8*	-5.6
Cc1c(C(=O)O)c(O)cc2c1C(=O)c1c(O)c([C@H]3O[C@H](CO)[C@@H](O)[C@H](O)[C@H]3O)c(O)c(O)c1C2=O	-0.5	-1.5	0.0	89.5*
COc1ccc(CCNc2nc(C)nc3sc(C)c(C)c23)cc1OC	0.1	0.4	36.8*	2.2
COc1cc(CN2CCN(Cc3cccc(C)c3)CC2)cc(OC)c1	-0.2	0.8	-9.6	41.7
O=c1cc(-c2cncc(Br)c2)nc(-c2ccccc2)[nH]1	0.1	0.4	7.7	0.6
COc1c(C)cc(S(=O)(=O)Nc2ccc3c(c2)N(C(=O)C2CC2)CC3)cc1C	0.0	1.0	43.1*	4.7
COc1ccc(CCn2c(=S)[nH]c3cc(C(=O)N4CCOCC4)ccc3c2=O)cc1OC	0.1	4.3	9.0	-20.1
C/C(=N\N=C(N)N)c1ccc(N2CCOCC2)cc1	-0.1	0.3	51.8*	-6.5
Cn1nc(CC(=O)Nc2ccc(F)cc2Cl)c2ccccc2c1=O	-0.1	0.6	45.8*	-13.0
O=C1CC2(CCN(S(=O)(=O)c3ccc(F)cc3)CC2)Oc2ccccc21	0.6	0.4	13.9	19.9
Cc1cccc(N2CCN(c3ncnc4c3cnn4-c3ccccc3)CC2C)c1 (stereo not drawn)	0.7	-0.5	43.1*	14.2
O=C(NCc1ccccc1)c1ccc(-c2ccc(N3CCOCC3)nc2)s1	0.2	-0.2	11.1	11.8
O=[N+]([O-])c1ccc(N/N=C/c2ccc3c(c2)OCO3)c(S(=O)(=O)N2CCCCC2)c1	0.5	-0.1	4.0	15.3
SMILES	FBW7 activator	GPR151 ag	TEAD-YAP inh	MITF inh
CCCN1CCN(C(=O)c2ccc(CC)s2)CC1	0.8	-0.8	2.7	17.8
N#C/C(=N/Nc1cccc(C(F)(F)F)c1)C(N)=S	0.3	0.0	47.2*	-2.4
CC(C)(C)n1nc2c(c1NC(=O)c1cccc(F)c1)CS(=O)(=O)C2	0.3	1.7	-14.7	-3.6
Cc1sc(NC(=O)CN(C(=O)c2ccc(Cl)cc2)C2CCCC2)c(C(N)=O)c1C	-0.2	0.4	19.6	-14.6
C[C@@H](O)[C@@H]1NC(=O)[C@H]2CN(C(=O)c3ccc4ccccc4c3)CCN2C1=O	0.0	3.1	5.5	10.0
O=C(Nc1nnc(C23CC4CC(CC(C4)C2)C3)s1)c1ccccc1	0.1	-0.1	42.3*	13.1
O=C(CNc1ccccc1)N/N=C/c1cc([N+](=O)[O-])ccc1O	-0.2	4.7	23.3	54.0*
CCc1sc(C(=O)Nc2nc(C)cs2)cc1C	-0.1	-0.9	-34.8	3.1
